Source: PubChem
Rows were chosen to be rich in hits. Some 6% of all compounds tested hit in one or more screens of this group.
D1 potentiator: human D1 dopamine receptor positive modulation; P21728; hit rate 0.036% among 360,000; HEK293 TREx D1 cells, calcium flux, dopamine EC20 potentiation; AID 504651; potentiation, % at 10 µM; in the data active = potentiation above about 30%
D3 ag: agonists of human D3 dopamine receptor | max activation, % | D3R DiscoveRx beta-arrestin cells, luminescence, 90 min | AID 652048 | hit rate 0.58% among 410,000 | P35462; in the data active = max activation above about 30%
Target sequence (P35462 whole entry, looked up): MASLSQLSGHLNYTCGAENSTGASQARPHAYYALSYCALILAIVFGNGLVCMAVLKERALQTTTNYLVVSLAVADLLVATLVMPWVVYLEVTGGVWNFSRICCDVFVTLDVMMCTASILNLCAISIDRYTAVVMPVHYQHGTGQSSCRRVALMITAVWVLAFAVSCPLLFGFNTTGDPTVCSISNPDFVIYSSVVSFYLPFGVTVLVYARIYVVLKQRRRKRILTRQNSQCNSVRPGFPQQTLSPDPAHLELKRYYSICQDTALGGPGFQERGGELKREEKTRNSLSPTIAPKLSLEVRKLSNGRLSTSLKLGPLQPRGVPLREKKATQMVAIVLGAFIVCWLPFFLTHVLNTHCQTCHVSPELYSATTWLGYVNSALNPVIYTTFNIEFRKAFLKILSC
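Agonist mode: compounds and dopamine controls were applied to plated cells for 90 min at 37 degrees C after an overnight attachment at 1500 cells/well. Luminescent read-out followed 30 - 60 minutes at room temperature with DiscoveRx detection reagent.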
D3 antag: D3 dopamine receptor (human) antagonism; D3R cells, DiscoveRx beta-arrestin luminescence, antagonist mode; hits give low values; max response, negative = inhibition, %; hit rate 2.5% among 360,000; in the data active = max response below about -50%; inconclusive = no clear call, values can overlap the other calls
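Cells plated overnight at 1500 cells/well, then exposed to library compounds with dopamine controls for 90 minutes at 37 degrees C. DiscoveRx reagent added for 30–60 minutes at room temperature; luminescence read, quantitative HTS format.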
D1 antag: antagonists of human D1 dopamine receptor; P21728; HEK293 TREx D1 cells, calcium flux, dopamine EC80; hits give low values; activity change, negative = inhibition, % at 10 µM; hit rate 3.2% among 360,000; in the data active = activity change below about -30%
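HEK293 T-REx cells expressing inducible, force-coupled D1 receptor; no-wash Ca dye, 30–90 min RT. Cmpd → 180 s read at 1 Hz → EC80 DA → 180 s read.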
D1 ag: activates the human D1 dopamine receptor; AID 504660; HEK293 T-REx D1 cells, calcium flux, agonist mode; hit rate 1% among 360,000; P21728; activation, % at 2 µM; in the data active = activation above about 30%
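Inducible HEK293 T-REx D1 cells, force-coupled to calcium signalling, were plated at 4000 cells/well with tetracycline and held overnight at 30 C. After no-wash calcium dye loading, compound-evoked calcium rise over 180 s flagged agonists.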
Large screens that a line does not name were inactive; ! = not confirmed by another sample.

CC1CCCN(S(=O)(=O)c2ccc(NC(=O)CN3CCN(C)CC3)cc2)C1 (stereo unspecified)	none
CSCC[C@H](NC(=O)[C@H](Cc1ccccc1)n1c(=O)[nH]c2ccccc2c1=O)C(=O)N1CCC(C(=O)O)CC1	D3 ag 32
CCNCc1ccc(OCc2cccs2)c(OCC)c1	none
COc1ccc(S(=O)(=O)NCc2ccc3c(c2)OCO3)cc1C	D1 antag -87
Cn1c2ccccc2c(=O)c2c(=O)n(C3CCCCC3)c(-c3cccs3)nc21	D1 antag -32, D1 ag 116
C[C@H]1CN([C@@H](C)CO)C(=O)CCCn2cc(nn2)CO[C@@H]1CN(C)C(=O)Nc1ccc(-c2cccs2)cc1	none (no result: D1 potentiator, D1 antag, D1 ag)
CCCCCCCCCC(=O)N[C@H](CN1CCOCC1)[C@H](O)c1ccccc1	none (no result: D1 potentiator, D1 antag, D1 ag)
COc1cccc(N2C(=O)CSC23C(=O)N(CC(=O)NCc2ccc(C)cc2)c2ccccc23)c1 (stereo unspecified)	none (no result: D3 antag)
CCc1ccc2oc(-c3cc(NC(=O)c4cc([N+](=O)[O-])ccc4N4CCOCC4)ccc3Cl)nc2c1	none (no result: D3 antag)
COC(=O)Cc1nnc(NC(=O)c2ccccc2)s1	none
CCOC(=O)C(=Cc1ccc(F)cc1)C(=O)OCC	none (no result: D3 ag, D3 antag)
COc1cc(C2C3=C(CC(C)(C)CC3=O)Nc3ccccc3N2C(C)=O)cc(OC)c1OC (stereo unspecified)	D1 antag -32
CCn1c(=O)cc(SCC(=O)NCCCN2CCN(c3ccccc3F)CC2)c2ccccc21	D3 antag -81.5, D1 antag -80.6, D1 ag 30.0
COc1ccc(S(=O)(=O)N2CCC(Oc3cccc(C(F)(F)F)c3)CC2)cc1OC	D1 antag -36.1 (no result: D3 antag)
N=c1n(CCN2CCCCC2)c2ccccc2n1CC(=O)c1cccs1	D3 antag -63
CN(CCC#N)C(=O)COC(=O)c1ccc(Cl)cc1O	D1 antag -34
Cc1c(C(=O)NCCc2ccc(Cl)cc2)sc2nc3n(c(=O)c12)CCCC3	D1 ag 99 (no result: D3 antag)
CC(=O)c1ccc(OCCCC(=O)Nc2cccc(S(=O)(=O)N3CCCCC3)c2)cc1	none
Cc1cccc(C(=O)Nc2c(C(=O)N3CCN(c4ccc(F)cc4)CC3)oc3ccccc23)c1	none (no result: D3 antag)
CCCCCCCCNS(=O)(=O)CCNCc1ccccc1OC	D3 antag -51 (no result: D1 potentiator, D1 antag, D1 ag)
COc1ccc(CCNC(=O)C(=O)NCC2OCCCN2S(=O)(=O)c2cc(C)ccc2C)cc1 (stereo unspecified)	D1 antag -44.1
Cc1ccc(C)c(Nc2nnc(-c3ccc(C)c(S(=O)(=O)N4CCN(C)CC4)c3)c3ccccc23)c1	D1 antag -31 (no result: D3 antag)
O=C(Cc1ccccc1)Nc1ccc(SC(F)F)cc1	D1 antag -40
Cc1cccc(C(=O)NCC(=O)N2CCN(S(=O)(=O)/C=C/c3ccccc3)CC2)c1	D1 antag -43
O=C(Nc1ccncc1)C1CCN(S(=O)(=O)c2c(Cl)cccc2Cl)CC1	none
COc1cc(C(CC(=O)N2CCOCC2)c2c(OC)cc(OC)c3ccc(=O)oc23)cc(OC)c1OC (stereo unspecified)	none
CC(C)OCC(O)CN1CCC(Cc2ccccc2)CC1 (stereo unspecified)	none
Nc1nc(CN2CCN(Cc3ccccc3)CC2)nc(Nc2ccccc2)n1	D3 antag inconclusive, D1 antag -37.7
O=C(COC(=O)C1CCN(S(=O)(=O)c2cccc3cccnc23)CC1)c1ccc(F)cc1	D3 antag -52
Cn1c(-c2ccc3c(c2)OCO3)cc(=O)c2ccccc21	none
O=C(Nc1ccc(S(=O)(=O)Nc2nccs2)cc1)c1cccc(F)c1	D1 antag -47
CS(=O)(=O)N1CCc2cc(C(=O)N3CCN(c4ccccc4)CC3)ccc21	D1 antag -64.7!
CN1CCN(c2ccc(-c3nc(-c4ccccc4)no3)cc2[N+](=O)[O-])CC1	D1 antag -38 (no result: D3 antag)
Cc1cc2c(n1-c1ccc(Br)cc1)CC(C)(C)CC2=O	none
O=C(COC(=O)C1CCCCC1)Nc1cccc(F)c1	none (no result: D1 potentiator, D1 antag, D1 ag)
c1ccc(-c2c(-c3ccccc3)n(Cc3ccco3)c3ncnc(NCCCn4ccnc4)c23)cc1	D3 antag -95.2, D1 ag 51.8
CCOc1ccc(C(=O)Nc2ccc(C(=O)OCc3cc(=O)n4ccsc4n3)cc2)cc1	none (no result: D3 antag)
CNC(=S)NC1CC2CCCC(C1)N2Cc1ccc(C)cc1 (stereo unspecified)	D3 antag -115.7
Cc1ccsc1C(=O)NNC(=O)CCN1CCN(c2ccccc2)CC1	D3 antag inconclusive
O=S(=O)(NCC1CCCO1)c1cccc(C(F)(F)F)c1 (stereo unspecified)	D1 antag -46
COCCCn1c(=N)c(C(=O)NC2CCCC2)cc2c(=O)n3cc(C)ccc3nc21	D1 ag 85.6 (no result: D3 antag)
COC1=CC(=O)C[C@@H](C)[C@]12Oc1c(Cl)c(OC)cc(OC)c1C2=O	none
Oc1ccc2c(c1)C1CCCC1(N1CCOCC1)O2 (stereo unspecified)	none
CC(=O)NC(c1ccccc1)c1nc(-c2ccccc2)cs1 (stereo unspecified)	none (no result: D1 potentiator, D1 antag, D1 ag)
CCOC(=O)CCCNC(=O)c1cncc(Br)c1	D3 ag 31
COc1ccc(NC(=O)N2CCCC(c3nc(-c4ccc(OC)cc4)no3)C2)cc1 (stereo unspecified)	none
COc1ccc(CN2CCN(C(=O)c3ccco3)CC2)cc1OC	D3 ag 45
CS(=O)(=O)c1ccc(Cl)c(NC(=O)CCN2C(=O)C3CC=CCC3C2=O)c1 (stereo unspecified)	none
CCCCN1C(=O)C(NC(=O)c2ccc(C(C)(C)C)cc2)(C(F)(F)F)C(C(=O)OC)=C1C (stereo unspecified)	D1 ag 58 (no result: D3 antag)
CCOc1ccc(NS(=O)(=O)c2ccc(C(=O)N(C)CC(=O)Nc3ccccc3Br)cc2)cc1	none (no result: D1 potentiator, D1 antag, D1 ag)
O=C(NCc1ccccc1Cl)C1CCCN1C(=O)NCc1ccccc1 (stereo unspecified)	D1 antag -44.1
CCOC(=O)Cn1c(=O)oc2cc(S(=O)(=O)N3CCN(c4ccc(Cl)cc4)CC3)ccc21	none (no result: D3 antag)
CC(=O)N1c2c(cc(Br)cc2S(=O)(=O)Nc2ccc(OC(F)(F)F)cc2)CC1C (stereo unspecified)	none (no result: D3 antag)
COCC1CCN(C(=O)c2cc(COc3cccc4cnccc34)on2)CC1	none
NCCCC[C@H](N)C(=O)O	none (no result: D1 potentiator, D3 antag, D1 antag, D1 ag)
O=S(=O)(c1cnc(Cl)c(Br)c1)N1CCc2ccccc21	D3 antag -53
CCc1nc(CN2CCCC(C(=O)c3ccc4c5c(cccc35)CC4)C2)c(C)[nH]1 (stereo unspecified)	D3 antag -51
CCOC(=O)CN(C(=O)CSc1nnc(C)n1-c1ccccc1)c1cccc([N+](=O)[O-])c1	none
CCOc1ccc(NC(=O)c2nc(S(=O)(=O)Cc3ccccc3F)ncc2Cl)cc1	none (no result: D3 antag)
CC(=O)N1CCCC1c1nc2ccccc2n1Cc1cccc(Cl)c1 (stereo unspecified)	D1 antag -33 (no result: D3 antag)
c1ccc(Cc2noc(CN3CCCN(C4Cc5ccccc5C4)CC3)n2)cc1	none
O=C(O)c1cc(=O)c2c3nc4ccccc4oc-3cc(=O)c2[nH]1	none (no result: D1 potentiator, D3 antag, D1 antag, D1 ag)
